Assay outcomes from PubChem.
This excerpt belongs to a sample that is enriched for hits.
Tgondii IFNg: inhibitors of Toxoplasma gondii growth with IFN-gamma | Toxoplasma gondii growth in IFN-gamma-treated host cells; hits give low values | activity change, negative = inhibition, % (concentration not given with the values) | actives 3.8% (n = 69,000) | AID 1259416; in the data active means activity change below about -70%, passing the limit was not always enough;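 further: host cells are HeLa cells infected with Toxoplasma gondii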
Numbers stand for hits; ! = not confirmed by another sample.

`CC(c1ccc(-c2cccc(F)c2C(N)=O)cc1)N1CCCCC1` (centres undefined) gave Tgondii IFNg inactive.
Screening CCCN1C(=O)CCc2cc(NC(=O)c3ccc(C(C)C)cc3)ccc21 returned Tgondii IFNg -106.
For O=C(Nc1ccccc1)Nc1ccccc1SCCS(=O)(=O)c1ccc(Cl)cc1 the results were Tgondii IFNg inactive.
Screening CO[C@@H]1CN(C)C(=O)c2ccc(NC(=O)c3nc4ccccc4s3)cc2OC[C@@H](C)N(Cc2cccnc2)C[C@H]1C returned Tgondii IFNg -85.
`O=C(CCC1C(=O)Nc2ccccc21)NCc1cc(Cl)c2c(c1)OCCCO2` (centres undefined) gave Tgondii IFNg inactive.
`COCCN1C(=O)CCc2cc(NC(=O)c3ccc(Cl)s3)ccc21` gave Tgondii IFNg -78.1.
CC(=O)c1ccc(N2CCC(C)CC2)c(F)c1 was read as Tgondii IFNg inactive.
`CC(C)C(=O)Nc1ncnc2nc[nH]c12` gave Tgondii IFNg inactive.
`Cc1cc(C(F)(F)F)nc(CCNC(C)Cn2ccnc2)n1` (centres undefined) gave Tgondii IFNg inactive.
Screening Cc1nc2c(c(NC3CC3)n1)CCN(Cc1cnn(C)c1)CC2 returned Tgondii IFNg inactive.
O=S(=O)(c1cccs1)N1CCC2(CC1)NCCN=C2NCc1ccc(C(F)(F)F)cc1 was read as Tgondii IFNg inactive.
Screening O=S1(=O)CCC(Cn2cc(-c3ccnc4ccccc34)nn2)C1 (centres undefined) returned Tgondii IFNg inactive.
Screening COc1ccc(Cl)cc1C(=O)NCCc1sc(-c2ccc(F)cc2)nc1C returned Tgondii IFNg -102.3.
`c1cc2c3c(c1)c1c(n3CCNC2)CCCC1` gave Tgondii IFNg inactive.
Screening Cc1ccc2c(c1)c(CNC(=O)c1cc(COc3ccccc3)[nH]n1)nn2C returned Tgondii IFNg inactive.
Cc1cccc(Cn2c3c(ccc2=O)CCNCC3)n1 was read as Tgondii IFNg inactive.
`CCC(=O)N1CC[C@@H](OCc2ccccn2)[C@@H](Cc2ccccc2)C1` gave Tgondii IFNg inactive.
Screening Cc1ccccc1-c1nc(Cn2c(=O)cc(C(=O)N3CCCCC3)c3ccccc32)c(C)o1 returned Tgondii IFNg inactive.
Screening CSCCC(NC1=NCCN1)C(=O)O (centres undefined) returned Tgondii IFNg inactive.
Screening Cc1cccc(C)c1NC(=O)c1nnn(Cc2nc(-c3cccc(Cl)c3)oc2C)c1C returned Tgondii IFNg inactive.
CCCCC(CC)CN=C(N)NC(N)=NCCCCCCN=C(N)NC(N)=NCC(CC)CCCC (centres undefined) was read as Tgondii IFNg -79.
COc1ccc(S(=O)(=O)Nc2ccc3c(c2)C(=O)N([C@H](C)CO)C[C@@H](C)[C@@H](CN(C)Cc2ccc(C(F)(F)F)cc2)OCCCC[C@H](C)O3)cc1 was read as Tgondii IFNg -119.7.
For COc1ccc2[nH]c(=O)c(CNc3ccc(-c4nc5ccc(C)cc5[nH]4)cc3)cc2c1 the results were Tgondii IFNg inactive.
For CC12CC3CC(C)(C1)CC(C(=O)N1CC[C@H](O)C1)(C3)C2 the results were Tgondii IFNg inactive.
`COc1cccc(CNC(=O)c2nc(Nc3ccc(C)cc3)c3ccccc3n2)c1` gave Tgondii IFNg -101.
Screening CC(=O)N1CCC2OCCCC2(COCc2ccccn2)C1 (centres undefined) returned Tgondii IFNg inactive.
`CCN1c2cc(C)ccc2-n2cccc2C12CCN(C(=O)Nc1cc(OC)ccc1OC)CC2` gave Tgondii IFNg -110.7.
For CCOc1ccccc1C(=O)NCCc1sc(-c2ccc(Cl)cc2)nc1C the results were Tgondii IFNg -106.
Cc1nccc(-c2cccc(NS(=O)(=O)NCc3ccccc3)c2)n1 was read as Tgondii IFNg inactive.
Screening CC(=O)N1c2ccc(NC(=O)COc3ncnc4ccccc34)cc2CC1C (centres undefined) returned Tgondii IFNg inactive.
For Cc1ccc(NC(=O)N2CCC(c3nc(C(=O)N4CCCC4)c(C)o3)CC2)c(Cl)c1 the results were Tgondii IFNg inactive.
CN(C)CC(=O)N1C[C@H]2CCC[C@]2(COc2ccccn2)C1 was read as Tgondii IFNg inactive.
For Cc1cccnc1N1CCN(Cc2cccc(Cn3cccn3)c2)CC1 the results were Tgondii IFNg inactive.
Screening COc1cccc(C(=O)N2CCC(Cc3nncn3C)CC2)c1OC returned Tgondii IFNg inactive.
For CCn1ncc(S(=O)(=O)N2CCC3(CCCNC3)C2)c1C (centres undefined) the results were Tgondii IFNg inactive.
For CCN(C)S(=O)(=O)c1csc(C(=O)Nc2ccc(C)cc2)c1 the results were Tgondii IFNg inactive.
CCOC(=O)c1c(NC(=O)CSc2nc(C)cc(C)n2)sc(C(C)=O)c1C was read as Tgondii IFNg inactive.
`Cc1cc(C)n(CC(C)NCCN(C)S(C)(=O)=O)n1` (centres undefined) gave Tgondii IFNg inactive.
OCCNc1ccc(/C=C/c2ccccc2)nn1 was read as Tgondii IFNg inactive.
`O=C(CSc1nc2[nH]c(=O)cc(O)c2s1)Nc1ccc(Cl)c(C(F)(F)F)c1` gave Tgondii IFNg inactive.
`CCOc1ccc(CNC(=O)c2ccc(-c3nc(CN4CCc5ccccc54)c(C)o3)cc2)cc1` gave Tgondii IFNg inactive.
CN(C)C(=O)COCc1ncn2c1CN(c1ncc(F)cn1)CCC2 was read as Tgondii IFNg inactive.
Cc1nc2c(c(=O)[nH]1)CC[C@@H]1CN(C(=O)c3cc(F)cc(F)c3)C[C@H]21 was read as Tgondii IFNg inactive.
`Cn1ncc(Cl)c1-c1cc(C(=O)N[C@H](CN)Cc2cccc(F)c2)sc1Cl` gave Tgondii IFNg -85.1.
`Cc1cccc(NC(=O)CN2CCC3(CC2)N=C(c2ccc(C)c(C)c2)C(=O)N3)c1` gave Tgondii IFNg inactive.
COc1ccc(C(c2ccccc2)N2CCN(C(=O)C(C)n3ccnc3)CC2)cc1 (centres undefined) was read as Tgondii IFNg inactive.
`O=C1CN2Cc3c(ccc(Cl)c3Cl)N=C2N1` gave Tgondii IFNg -83!.
CCOC(CN1CCN(CC(C)C(=O)c2ccccc2)CC1)c1ccccc1 (centres undefined) was read as Tgondii IFNg inactive.
Screening NC1(C(=O)NCC2CCCN(Cc3cccc4nonc34)C2)CCC1 (centres undefined) returned Tgondii IFNg inactive.
CCN1CCC2(CC1)CC(NCc1cccs1)c1ccccc1O2 (centres undefined) was read as Tgondii IFNg inactive.
CN(C)S(=O)(=O)c1ccc2c(c1)cc(C(=O)NCCc1ccc(Cl)cc1)n2Cc1ccncc1 was read as Tgondii IFNg inactive.
`Cc1ccc(S(=O)(=O)Nc2ccc3c(c2)C(=O)N([C@@H](C)CO)C[C@@H](C)[C@@H](CN(C)Cc2ccc(C(F)(F)F)cc2)O3)cc1` gave Tgondii IFNg inactive.
